According to PubChem BioAssay (NCATS):
Records with an inconclusive call do not appear. Active and inactive are the calls of the source. Unless noted, calls follow the shape of the dose curve; as a rule, active = well fitted curve in the direction sought with a large enough effect; inconclusive = small, poorly fitted or top-dose-only effect, or another doubt; inactive = no such curve, though single readings can be large; an effect the other way counts as inactive or inconclusive.

How the values were obtained:
[1] = Cell Viability - BJ (AID 421; calls by dose curve;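 also: potency is read from the fitted curve at half-maximal effect; cells exposed to compound for 40 hours at 37 °C before readout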); conditions: BJ fibroblast viability, qHTS
Method in brief: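 Cytotoxicity in human BJ foreskin fibroblasts is scored as loss of cellular ATP after a 40-hour exposure, measured by luciferase luminescence. Controls are DMSO and 100 uM tamoxifen.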

[2] = Cell Viability - Jurkat (AID 426;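 active = dose-dependent loss of cell ATP signal giving a full or clear fitted curve, ranked by lower potency value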; also: potency is read from the fitted curve at half-maximal effect); conditions: qHTS
Method in brief: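 Luminescent ATP read-out (CellTiter-Glo, 20 min at room temperature) after 40 hr compound exposure at 37 °C of Jurkat E6-1 cells, 5000/well. Decreased ATP taken as cytotoxicity; AC50 from standard Hill equation.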

[3] = Cell Viability - Hek293 (AID 427;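 active = compounds whose dose-response curve shows a full or clear partial loss of cell viability, called from curve shape rather than a numeric limit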;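 also: potency is read from the fitted curve at half-maximal effect; cells exposed to compound for 40 hours at 37 °C before reading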); conditions: qHTS
Method in brief: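 qHTS, human embryonic kidney (adenovirus-transformed) cells; 40 hr cpd, 37 °C; CellTiter-Glo ATP luminescence. Norm: DMSO = 0, 100 uM tamoxifen = 100% inhibition. Hill-fit AC50.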

[4] = Cell Viability - HepG2 (AID 433; calls by dose curve;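 also: potency is read from the fitted curve at half-maximal effect; potency for ATP loss meaning cytotoxicity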); conditions: qHTS
Method in brief: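 In this qHTS format, a 40 h, 37 °C compound incubation of HepG2 cells in complete medium precedes a 20 min CellTiter-Glo step at room temperature. Tamoxifen and doxorubicin serve as positive controls; Hill-equation fits yield AC50.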

[5] = Cell Viability - MRC5 (AID 434; calls by dose curve;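 also: potency is read from the fitted curve at half-maximal effect; potency reflects cytotoxicity seen as loss of intracellular ATP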); conditions: MRC5 lung fibroblast viability, qHTS
Method in brief: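 Decrease in intracellular ATP, quantified by luciferase light output, reflects compound toxicity toward MRC5 cells exposed for 40 hr in complete culture medium. Concentration-response curves, scaled between DMSO and 100 uM tamoxifen, gave AC50 values.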

[6] = Cell Viability - SK-N-SH (AID 435; calls by dose curve; also: potency is read from the fitted curve at half-maximal effect); conditions: SK-N-SH neuroblastoma cell viability qHTS
Method in brief: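 Human neuroblastoma line, 40 h exposure at 37 °C, ATP quantified via luciferase luminescence; DMSO and 100 uM tamoxifen define 0 and 100% inhibition for AC50 fitting.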

[7] = biological target: Mitogen-activated protein kinase 10 (Mus musculus) (UniProt Q61831); assay: JNK3 AlphaScreen Assay (AID 530; active = well fitted curve in either direction with a large enough effect, not every such curve was filed as active;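 also: kinase came from lysate of stimulated human HepG2 cells; signal reports phosphorylation of biotinylated GST-cJun 1-79 at Ser73 with 10 µM ATP; % is scaled to controls: 0 for no effect and ±100 for the full control effect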); conditions: JNK3 lysate, c-Jun phosphorylation; series mostly up to 57.1 µM
Method in brief: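 Biotinylated GST-cJun(1-79) served as substrate for JNK3 in HepG2 lysates stimulated with IL-1beta and TNF-alpha. ATP was 10 uM final, pH 7.6. Ser73 phosphorylation was quantified by AlphaScreen (680 nm excitation).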

[8] = Cell Viability - N2a (AID 540); conditions: N2a mouse neuroblastoma cell viability; activity change, negative = cytotoxicity: at 92.2 µM (top of the series);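 also: plate controls were DMSO alone for no effect and tamoxifen control for full effect; nearly all actives have a fitted effect of over 45% in size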
Method in brief: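 N2a mouse neuroblastoma, 1500 cells/well, 5 hr settle; compound 40 hr, 37 °C; CellTiter-Glo 20 min RT; luminescence; Hill-fit AC50.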

[9] = Cell Viability - NIH 3T3 (AID 541); conditions: NIH 3T3 cell viability, qHTS; activity change, negative = cytotoxicity: at 92.2 µM (top of the series);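 also: plate controls were DMSO alone for no effect and tamoxifen positive control for full effect; nearly all actives have a fitted effect of over 25% in size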
Method in brief: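 qHTS format; 40 hr compound exposure, 37 °C; CellTiter-Glo luminescence (cellular ATP) read-out after 20 min at RT. Decrease in ATP = cytotoxicity; AC50 from standard Hill fit.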

[10] = Cell Viability - HUV-EC-C (AID 542); conditions: HUV-EC-C endothelial cell viability, qHTS; series mostly up to 92.2 µM; also: % is scaled to controls: 0 for no effect and ±100 for the full control effect; nearly all actives have a fitted effect of over 35% in size
Method in brief: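 Luminescent ATP read-out (CellTiter-Glo, 20 min room temperature) after 40 hr compound treatment of HUV-EC-C cells at 37 °C. Concentration-response data fitted with the standard Hill equation to give AC50; tamoxifen and doxorubicin served as positive controls.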

[11] = Cell Viability - H-4-II-E (AID 543); conditions: H-4-II-E rat hepatoma viability; series mostly up to 92.2 µM; also: % is scaled to controls: 0 for no effect and ±100 for the full control effect; nearly all actives have a fitted effect of over 35% in size
Method in brief: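 qHTS, rat hepatoma H-4-II-E, 1500 cells/well; 40 hr compound exposure, 37 °C; CellTiter-Glo ATP luminescence after 20 min RT; AC50 by standard Hill fit.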

[12] = Cell Viability - SH-SY5Y (AID 544); conditions: SH-SY5Y neuroblastoma cell viability; viability change, negative = cytotoxic: at 92.2 µM (top of the series); also: nearly all actives have a fitted effect of over 55% in size
Method in brief: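 SH-SY5Y, 1500 cells/well, 5 hr pre-incubation 37 °C; cpd 40 hr 37 °C; CellTiter-Glo 20 min RT; luminescence (ATP) read. qHTS concentration-response, Hill fit → AC50. Tamoxifen, doxorubicin as positive controls.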

[13] = Cell Viability - Renal Proximal Tubule (AID 545); conditions: renal proximal tubule cells viability, primary cells of rat origin; series mostly up to 91.7 µM; also: nearly all actives have a fitted effect of over 40% in size
Method in brief: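 In this qHTS format, normal rat kidney-derived proximal tubule cells in complete culture medium receive compound titrations, then sit 40 hours at 37 °C before luciferase-based ATP quantitation; potency is reported as AC50 from concentration-response curves.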

[14] = Cell Viability - Mesenchymal (AID 546); conditions: mesenchymal cells viability, qHTS; series mostly up to 91.7 µM;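 also: cells exposed to compound for 40 hours before reading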
Method in brief: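 In this qHTS cytotoxicity format, glomerulus-derived human mesenchymal kidney cells received compound for 40 hr, then luciferase-based ATP quantitation. Concentration-response data were fitted with the Hill equation.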

[15] = Cellular Toxicity (caspase-3) HepG2 (AID 654); conditions: HepG2 caspase-3 activation, luminescence; series mostly up to 92.2 µM;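 also: cells exposed to compound for 16 hours before reading; 0% = DMSO alone and 100% = caspase signal from 100 µM tamoxifen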
Method in brief: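 Luminescent Caspase-Glo 3/7 readout after 16 hr compound exposure of human hepatocellular carcinoma HepG2 cells at 37 °C; qHTS concentration-response, normalized DMSO = 0%, 100 uM tamoxifen = 100%; AC50 by standard Hill equation.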

[16] = Cellular Toxicity (caspase-3) Jurkat (AID 655); conditions: Jurkat caspase-3 activation, luminescence; caspase-3 activation: at 92.2 µM (top of the series), DMSO = 0%, tamoxifen = 100%;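 also: cells exposed to compound for 16 h at 37 °C before reading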
Method in brief: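 qHTS in human Jurkat T-cell leukemia line: 16 hr compound treatment at 37 °C, caspase-3/7 activity measured by Caspase-Glo luminescence. AC50 derived from Hill equation.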

[17] = Cellular Toxicity (caspase-3) HUV-EC-C (AID 656); conditions: HUV-EC-C cells, caspase-3 activation (apoptosis), vehicle = 0, 100 µM tamoxifen = 100%; series mostly up to 92.2 µM;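 also: cells exposed to compound for 16 h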
Method in brief: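 Concentration-dependent caspase 3/7 induction was assessed in HUV-EC-C cells exposed for 16 hours. Data scaled between DMSO and tamoxifen (100 uM) controls.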

[18] = Cellular Toxicity (caspase-3) SHSY5Y (AID 657); conditions: SH-SY5Y caspase-3 activation, DMSO zero, 10 µM staurosporine = 100%; series mostly up to 91.7 µM;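 also: cells exposed to compound for 16 hours at 37 °C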
Method in brief: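 Readout: caspase-cleaved peptide-aminoluciferin substrate driving luciferase light in SH-SY5Y neuroblastoma cells after 16 h treatment. Response normalized to DMSO and 10 uM staurosporine controls.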

[19] = Cellular Toxicity (caspase-3) BJ (AID 658); conditions: BJ fibroblasts, luminescence, normalized: DMSO 0%, staurosporine 100%; series mostly up to 91.7 µM
Method in brief: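 Plated BJ cells (1000/well) rested 5 hr, received compound for 16 hr at 37 °C, then Caspase-Glo 3/7 reagent for 1 hr at room temperature before luminescence reading.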

[20] = Cellular Toxicity (caspase-3) MRC-5 (AID 659); conditions: MRC-5 cells, luminescence, normalized: DMSO 0%, 10 µM staurosporine 100%; series mostly up to 91.7 µM;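 also: cells exposed to compound for 16 h at 37 °C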
Method in brief: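 Apoptosis readout in MRC-5 cells: luciferase light generated after caspase 3/7 cleaves a peptide-aminoluciferin substrate, measured post 16 hr compound incubation at 37 °C.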

O=C1CCC(=O)O1
inactive: Potency [1] > 92 µM | Potency [2] > 92 µM | Potency [3] > 92 µM | Potency [4] > 92 µM | Potency [5] > 92 µM | Potency [6] > 92 µM | outcome [7] | activity change, negative = cytotoxicity [8] 2.23% | Potency [9] | Potency [10] | Potency [11] | Potency [12] | Potency [13] | Potency [14] | Potency [15] | caspase-3 activation [16] 1.09% | outcome [17] | outcome [18] | outcome [19] | outcome [20]

Fc1ccccc1
inactive: Potency [1] > 92 µM | Potency [2] > 92 µM | Potency [3] > 92 µM | Potency [4] > 92 µM | Potency [5] > 92 µM | Potency [6] > 92 µM | outcome [7] | activity change, negative = cytotoxicity [8] 2.48% | Potency [9] | Potency [10] | Potency [11] | Potency [12] | Potency [13] | Potency [14] | Potency [15] | caspase-3 activation [16] 0.771% | outcome [17] | outcome [18] | outcome [19] | outcome [20]

Cc1c(C(=O)O)cccc1[N+](=O)[O-]
inactive: Potency [1] > 92 µM | Potency [2] > 92 µM | Potency [3] > 92 µM | Potency [4] > 92 µM | Potency [5] > 92 µM | Potency [6] > 92 µM | outcome [7] | activity change, negative = cytotoxicity [8] 5.3% | Potency [9] | Potency [10] | Potency [11] | Potency [12] | Potency [13] | Potency [14] | Potency [15] | caspase-3 activation [16] 1.11% | outcome [17] | outcome [18] | outcome [19] | outcome [20]

Cc1ccc(C)c(O)c1
inactive: Potency [1] > 92 µM | Potency [2] > 92 µM | Potency [3] > 92 µM | Potency [4] > 92 µM | Potency [5] > 92 µM | Potency [6] > 92 µM | outcome [7] | activity change, negative = cytotoxicity [8] 3.3% | Potency [9] | Potency [10] | Potency [11] | Potency [12] | Potency [13] | Potency [14] | Potency [15] | caspase-3 activation [16] 0.228% | outcome [17] | outcome [18] | outcome [19] | outcome [20]

CCC(C)(C)C
inactive: Potency [1] > 92 µM | Potency [2] > 92 µM | Potency [3] > 92 µM | Potency [4] > 92 µM | Potency [5] > 92 µM | Potency [6] > 92 µM | outcome [7] | activity change, negative = cytotoxicity [8] -21.6% | Potency [9] | Potency [10] | Potency [11] | Potency [12] | Potency [13] | Potency [14] | Potency [15] | caspase-3 activation [16] -0.787% | outcome [17] | outcome [18] | outcome [19] | outcome [20]

CCNS(=O)(=O)c1ccc(C)cc1
inactive: Potency [1] > 92 µM | Potency [2] > 92 µM | Potency [3] > 92 µM | Potency [4] > 92 µM | Potency [5] > 92 µM | Potency [6] > 92 µM | outcome [7] | activity change, negative = cytotoxicity [8] -13.9% | Potency [9] | Potency [10] | Potency [11] | Potency [12] | Potency [13] | Potency [14] | Potency [15] | caspase-3 activation [16] 2.46% | outcome [17] | outcome [18] | outcome [19] | outcome [20]

C/C(C=O)=C/c1ccccc1
inactive: Potency [1] > 92 µM | Potency [2] > 92 µM | Potency [3] > 92 µM | Potency [4] > 92 µM | Potency [5] > 92 µM | Potency [6] > 92 µM | outcome [7] | activity change, negative = cytotoxicity [8] -1.48% | Potency [9] | Potency [10] | Potency [11] | Potency [12] | Potency [13] | Potency [14] | Potency [15] | caspase-3 activation [16] -0.305% | outcome [17] | outcome [18] | outcome [19] | outcome [20]

C[C@@H]1CC2(OC3C[C@@]4(C)C5=CC[C@H]6C(C)(C)C(O[C@@H]7OC[C@@H](O)[C@H](O)[C@H]7O)CC[C@@]67C[C@@]57CC[C@]4(C)C31)OC(O)C1(C)OC21 (stereo not given in full)
inactive: Potency [1] > 92 µM | Potency [2] > 92 µM | Potency [3] > 92 µM | Potency [4] > 92 µM | Potency [5] > 92 µM | Potency [6] > 92 µM | outcome [7] | activity change, negative = cytotoxicity [8] -8.85% | Potency [9] | Potency [10] | Potency [11] | Potency [12] | Potency [13] | Potency [14] | Potency [15] | caspase-3 activation [16] 2.56% | outcome [17] | outcome [18] | outcome [19] | outcome [20]

Oc1cccc(Nc2ccccc2)c1
inactive: Potency [1] > 92 µM | Potency [2] > 92 µM | Potency [3] > 92 µM | Potency [4] > 92 µM | Potency [5] > 92 µM | Potency [6] > 92 µM | outcome [7] | activity change, negative = cytotoxicity [8] -16.5% | Potency [9] | Potency [10] | Potency [11] | Potency [12] | Potency [13] | Potency [14] | Potency [15] | caspase-3 activation [16] 2.02% | outcome [17] | outcome [18] | outcome [19] | outcome [20]

Cc1cccc(Br)c1
inactive: Potency [1] > 92 µM | Potency [2] > 92 µM | Potency [3] > 92 µM | Potency [4] > 92 µM | Potency [5] > 92 µM | Potency [6] > 92 µM | outcome [7] | activity change, negative = cytotoxicity [8] -13.7% | Potency [9] | Potency [10] | Potency [11] | Potency [12] | Potency [13] | Potency [14] | Potency [15] | caspase-3 activation [16] -1.22% | outcome [17] | outcome [18] | outcome [19] | outcome [20]
